Results published in PubChem BioAssay (Tox21).
Where “and” joins values, the source holds several entries; their conditions need not be identical. Equal entries are not always repeated. Results filed as inconclusive are left out. Where a call stands in place of a potency, no number is given. Some compounds were tested as several samples or in several runs, with calls that do not always agree. Calls of active or inactive are those of the source. Unless noted, calls come from the whole dose curve; as a rule, active = well fitted curve in the direction sought with a large enough effect in the repeat runs; inconclusive = weak or mixed curves; inactive = no such curve, though single readings can be large; an effect the other way counts as inactive or inconclusive.

What was measured:
[1] = qHTS assay to identify small molecule agonists of H2AX - cell viability counter screen (AID 1224847; calls by dose curve; note: nearly all actives have a fitted effect of over 30% in size; note: potency is the fitted concentration of half-maximal effect)
In short: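 We seed wild-type CHO-K1 cells overnight, treat them for 3 hr at 37C with compounds in 15-concentration series, and quantify remaining viability by CellTiter-Glo luminescence.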

[2] = qHTS assay to identify small molecule agonists of the estrogen related receptor (ERR) signaling pathway from Tox21 library (AID 1224849; calls by dose curve; note: nearly all actives have a fitted effect of over 15% in size); conditions: ERR reporter cell line, ONE-Glo luciferase, 18 h; at 92.4 µM (top of the series) unless noted
In short: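 Six hours post-seeding at 37 C/5% CO2, ERR cells receive DMSO-solubilised compounds; after 18 h at 37 C, ONE-Glo reagent is applied and luminescence recorded.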

[3] = qHTS RealTime-Glo MT Cell Viability Assay in HepG2 cells - 24 hour (AID 1224867); note: nearly all actives have a fitted effect of over 50% in size; note: potency is the fitted concentration of half-maximal effect
In short: (§1)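 Luminescence read-out: viable HepG2 cells reduce a prosubstrate to a NanoLuc substrate, giving a signal proportional to live cell number. Reads taken at 0, 8, 16, 24, 32 and 40 h of compound exposure at 37 C.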

[4] = A CellTox Green Cytotoxicity Assay to monitor cytotoxicity in HEK293 cells - 0 hour (AID 1224869); note: nearly all actives have a fitted effect of over 50% in size
In short: (§2)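 Seeding of HEK293 cells together with cytotoxicity dye preceded a 5 h incubation at 37 C/5% CO2. Test compounds in DMSO were then added and fluorescence monitored across 40 h.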

[5] = qHTS RealTime-Glo MT Cell Viability Assay in HepG2 cells - 8 hour (AID 1224873); note: nearly all actives have a fitted effect of over 55% in size; note: potency is the fitted concentration of half-maximal effect
In short: (§3)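 Real-time viability: cells seeded at 600 per well together with NanoLuc and cell-permeant prosubstrate, compounds added after 5 h incubation. Luminescence tracked at 0, 8, 16, 24, 32 and 40 h of exposure.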

[6] = A CellTox Green Cytotoxicity Assay to monitor cytotoxicity in HEK293 cells - 24 hour (AID 1224875); note: nearly all actives have a fitted effect of over 45% in size; note: potency is the fitted concentration of half-maximal effect
In short: as §2

[7] = A CellTox Green Cytotoxicity Assay to monitor cytotoxicity in HepG2 cells - 16 hour (AID 1224876); note: nearly all actives have a fitted effect of over 45% in size; note: potency is the fitted concentration of half-maximal effect
In short: (§4)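 Nonlytic assay: viable cells exclude the dye, so fluorescence scales with cell death. HepG2 at 600 cells/well, compounds added after 5 h, signal read across 40 h.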

[8] = A CellTox Green Cytotoxicity Assay to monitor cytotoxicity in HepG2 cells - 24 hour (AID 1224878); note: nearly all actives have a fitted effect of over 45% in size; note: potency is the fitted concentration of half-maximal effect
In short: as §4

[9] = A CellTox Green Cytotoxicity Assay to monitor cytotoxicity in HepG2 cells - 40 hour (AID 1224879); note: nearly all actives have a fitted effect of over 40% in size; note: potency is the fitted concentration of half-maximal effect
In short: as §4

[10] = qHTS RealTime-Glo MT Cell Viability Assay in HEK293 cells - 0 hour (AID 1224880); note: top concentration of the series differs between compounds; nearly all actives have a fitted effect of over 45% in size
In short: (§5)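 Tox21 screen in HEK293 using RealTime-Glo MT chemistry, with cells and reagent co-dispensed. Luminescence proportional to viable cell number was captured at intervals during 40 h compound exposure at 37 C.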

[11] = A CellTox Green Cytotoxicity Assay to monitor cytotoxicity in HEK293 cells - 32 hour (AID 1224881); note: nearly all actives have a fitted effect of over 40% in size; note: potency is the fitted concentration of half-maximal effect
In short: as §2

[12] = qHTS assay to identify small molecule antagonists of the estrogen related receptor (ERR) signaling pathway from Tox21 library (AID 1224848); note: nearly all actives have a fitted effect of over 50% in size; note: potency is the fitted concentration of half-maximal effect
In short: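 Antagonist-mode screen of the Tox21 10K library in an NTP-provided ERR reporter cell line; 18 h compound exposure at 37 C, luminescence measured with ONE-Glo.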

[13] = qHTS RealTime-Glo MT Cell Viability Assay in HepG2 cells - 40 hour (AID 1224870); note: nearly all actives have a fitted effect of over 50% in size
In short: as §3

[14] = qHTS RealTime-Glo MT Cell Viability Assay in HepG2 cells - 32 hour (AID 1224877); note: nearly all actives have a fitted effect of over 55% in size
In short: as §1

[15] = qHTS RealTime-Glo MT Cell Viability Assay in HEK293 cells - 32 hour (AID 1224868); note: nearly all actives have a fitted effect of over 50% in size; note: potency is the fitted concentration of half-maximal effect
In short: (§6)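 Nonlytic real-time viability readout: viable cells convert prosubstrate to NanoLuc substrate, giving luminescence proportional to live cell number. HEK293, 600 cells/well, compound added after 5 h, continuous culture at 37 C.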

[16] = qHTS RealTime-Glo MT Cell Viability Assay in HEK293 cells - 16 hour (AID 1224872); note: nearly all actives have a fitted effect of over 50% in size; note: potency is the fitted concentration of half-maximal effect
In short: as §6

[17] = qHTS RealTime-Glo MT Cell Viability Assay in HEK293 cells - 40 hour (AID 1224874); conditions: RealTime-Glo luminescence; max response: stronger effect = lower value; note: nearly all actives have a fitted effect of over 50% in size; note: potency is the fitted concentration of half-maximal effect
In short: as §5

[18] = A CellTox Green Cytotoxicity Assay to monitor cytotoxicity in HepG2 cells - 0 hour (AID 1224882); note: nearly all actives have a fitted effect of over 35% in size
In short: as §4

[19] = A CellTox Green Cytotoxicity Assay to monitor cytotoxicity in HEK293 cells - 40 hour (AID 1224871); note: nearly all actives have a fitted effect of over 45% in size; note: potency is the fitted concentration of half-maximal effect
In short: as §2

SMILES | Potency [1] | activity change, positive = activation [2] | Potency [3] | Potency [4] | Potency [5] | Potency [6] | Potency [7] | Potency [8] | Potency [9] | Potency [10] | Potency [11] | Potency [12] | Potency [13] | Potency [14] | Potency [15] | Potency [16] | Potency [17] | Potency [18] | Potency [19] | max response [17]
N#CC(Cl)Cl | inactive | -30.9% (inactive) | inactive | inactive | inactive | inactive | inactive | inactive | 1.2 µM (active) | inactive | inactive |  |  |  |  |  |  |  |  | 
CC(=O)C(Cl)(Cl)Cl | 30.8 µM (active) | -67.8% (inactive) |  | inactive | inactive | inactive | inactive | inactive | inactive |  | inactive | 5.9 µM (active) | inactive | inactive |  |  |  |  |  | 
Cc1cc(N=Nc2ccccc2C)ccc1N | 113 µM (active) and 89.8 µM (active) | 34.9% (active) and 43.7% (active) |  | inactive |  |  | inactive | inactive | 21.9 µM (active) and 19.5 µM (active) | inactive |  | inactive | inactive | inactive | 21.9 µM (active) | 21.9 µM (active) and 19.5 µM (active) | 21.9 µM (active) | inactive |  | 
C=CCC1=C(C)C(OC(=O)C2C(C=C(C)C)C2(C)C)CC1=O (stereo unspecified) | 60.1 µM (active) | -28.6% (inactive) |  | inactive |  | 51.9 µM (active) |  |  |  | inactive | 51.9 µM (active) | 20.5 µM (active) | inactive | inactive | 26 µM (active) | 20.7 µM (active) | 41.2 µM (active) |  |  | 
CC1(c2ccc(Oc3ccccc3)cc2)OC(=O)N(Nc2ccccc2)C1=O (stereo unspecified) | 50.8 µM (active) | -64.5% (inactive) | 49.3 µM (active) | inactive | 49.3 µM (active) |  |  |  | 55.3 µM (active) | inactive |  | 2.45 µM (active) |  |  | 43.9 µM (active) |  | 49.3 µM (active) |  |  | 
Cc1cc(SCc2sc(-c3ccc(C(F)(F)F)c(F)c3)nc2C)ccc1OCC(=O)O | 101 µM (active) | -21.2% (inactive) | inactive | inactive | inactive | inactive | inactive | inactive | inactive | inactive | inactive |  | inactive | inactive |  |  |  |  | inactive | 
O=c1oc2ccccc2c(O)c1Cc1c(O)c2ccccc2oc1=O | inactive | -18.2% [at 42.5 µM] (inactive) | inactive | inactive |  | inactive | inactive | inactive | inactive |  | inactive |  | inactive | inactive | inactive | inactive |  | inactive | inactive | 0.643% (inactive)
CC(C)CC(C)(c1ccc(O)cc1)c1ccc(O)cc1 | 101 µM (active) and 89.8 µM (active) | -67.3% (inactive) and -18.5% (inactive) |  | inactive |  |  | 43.8 µM (active) | 43.8 µM (active) | 43.8 µM (active) | inactive | 49.1 µM (active) | 54.6 µM (active) and inactive | inactive | inactive | 39 µM (active) | 43.8 µM (active) and inactive | 27.6 µM (active) | inactive | 55.1 µM (active) | 
O=C(CCl)C(Cl)Cl | inactive | -73% (inactive) |  | inactive | inactive |  | inactive |  | 49.4 µM (active) | inactive | 27.8 µM (active) | 43.7 µM (active) |  |  | 17.5 µM (active) | 17.5 µM (active) | 17.5 µM (active) | inactive | 24.8 µM (active) | 
O=c1c(C2CC(c3ccc(-c4ccc(Br)cc4)cc3)Cc3ccccc32)c(O)sc2ccccc12 (stereo unspecified) | inactive | -54.2% [at 42.5 µM] (inactive) |  | inactive |  | inactive | inactive | inactive | inactive |  | inactive | 7.5 µM (active) |  |  | inactive | inactive |  | inactive | inactive | -20.8% (inactive)
CC1CCC(C(C)C)C(OC(=O)c2ccccc2N)C1 (stereo unspecified) | 88.5 µM (active) | -55.4% (inactive) | inactive |  | inactive |  | inactive |  |  | inactive | 38.4 µM (active) | 53.7 µM (active) | inactive | inactive | 38.4 µM (active) | 34.2 µM (active) | 34.2 µM (active) | inactive | 27.2 µM (active) | 
O=C/C(Cl)=C(/Cl)C(=O)O | inactive | -23.8% (inactive) and 0.311% (inactive) | inactive | inactive | inactive | inactive | inactive | inactive | 48.9 µM (active) | inactive | inactive | inactive | inactive | inactive |  | inactive |  | inactive | inactive | 20.3% (inactive)
